tim10-1 inh = inhibits growth of tim10-1 mutant yeast. S. cerevisiae tim10-1 ts strain growth, BacTiter-Glo, 24 h. inhibition, % at 20 µM. 330,000 compounds, 2.2% hits. AID 463190;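 active = inhibition of at least 40%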;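 note: mutant grown at 25 °C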
NALP3 yeast inh = inhibitors of NALP3 inflammasome in yeast; Yeast reconstituted NLRP3/ASC/caspase-1, beta-gal luminescence, 24 h; inhibition, % at 10 µM; 330,000 compounds, 0.39% hits;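 active = inhibition of 50% or more; inactive = inhibition below 50%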
tim23-1 inh = inhibits growth of tim23-1 mutant yeast | 330,000 compounds, 1.3% hits | S. cerevisiae tim23-1 growth, BacTiter-Glo luminescence, 24 h | inhibition, % at 20 µM;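 active = growth inhibition of the mutant yeast at or above 50%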;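 note: temperature-sensitive mutant grown at 25 °C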
SKKanGAS inh = SKKanGAS growth inhibition. S. pyogenes SKKanGAS, kanamycin growth, BacTiter-Glo, 6 h. inhibition, % at 7.5 µM. AID 1662. 300,000 compounds, 1.3% hits;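 active = mean replicate score, as percent of positive control median, at least 50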;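 note: strain carries kanamycin resistance gene driven by streptokinase promoter and grows in 40 µg/ml kanamycin; loss of luminescence reflects streptokinase promoter inhibition or plain growth inhibition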
TIM10 inh = TIM10 yeast growth inhibition; AID 463195; S. cerevisiae TIM10 strain growth, BacTiter-Glo luminescence, 24 h; inhibition, % at 10 µM; 330,000 compounds, 1.4% hits;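 active = inhibition of 40% or more at the single tested concentration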;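 note: wild-type TIM10 isogenic control strain grown at permissive 25 °C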
NALP3 yeast conf = confirmation of NALP3 inhibitors in yeast; yeast expressing human NALP3, luminescence; AID 435006; inhibition, % at 10 µM; 1,300 compounds, 81% hits; shares compounds with NALP3 yeast inh; in the data active = inhibition above about 48%
Casp1-ASC yeast = counter-screen for NALP3 inhibitors: yeast caspase-1-ASC; yeast expressing Caspase-1-ASC, luminescence counter screen; inhibition, % at 10 µM; shares compounds with NALP3 yeast inh; AID 488784; 1,000 compounds, 66% hits
NALP3 retest = yeast NALP3 inhibition, confirmed on retest | shares compounds with NALP3 yeast inh | yeast expressing human NALP3, luminescence read-out | inhibition, % at 10 µM | 1,000 compounds, 53% hits | AID 488794
Of the large screens only hits and unclear results are named; the others gave an inactive call (follow-up assays come after a bar, where shown). Shown are actives, neighbours in structure and some others; about 4.6% of the full set was active somewhere. Cut-off read from the data, not from the text of the source, unless noted: active = inhibition above about 50%; inactive = the rest.

Cc1nc2c(c(=O)c3ccccc3n2C)c(=O)n1C1CCCCCC1	none
CCOc1ncccc1C(=O)OC(C)C(=O)Nc1ccc(N2CCOCC2)cc1 (configuration not stated)	none (no result: SKKanGAS inh)
O=C(CN(Cc1ccccc1)S(=O)(=O)c1ccc(F)cc1)NCc1ccccn1	none
O=S(=O)(c1ccsc1)N1CC=C(c2ccccc2)CC1	NALP3 yeast inh 58 | NALP3 yeast conf 61 | Casp1-ASC yeast inactive | NALP3 retest inactive
COc1cc(NC(=O)CN2C(=O)CN(C)C2=O)c(C)cc1[N+](=O)[O-]	NALP3 yeast inh 81.4 | NALP3 yeast conf inactive
CC1(C)C2CC[C@]3(C)C(CC=C4[C@@H]5C[C@@](C)(CO)[C@@H](O)C[C@]5(C(=O)O)CC[C@]43C)[C@@]2(C)CC[C@@H]1O (some centres not stated)	none
CN(C)CCC(=O)N1c2ccccc2Sc2ccc(C(F)(F)F)cc21	none
CCCCOc1ccc(C2/C(=C(\O)c3ccc4c(c3)OCCO4)C(=O)C(=O)N2CCCN2CCOCC2)cc1 (configuration not stated)	NALP3 yeast inh 59.5 | NALP3 yeast conf 54.9 | Casp1-ASC yeast 68.3 | NALP3 retest 53.5
Cc1ccc(S(=O)(=O)N2CCOCC2)cc1NC(=O)Nc1ccc([N+](=O)[O-])cc1	none (no result: SKKanGAS inh)
COc1ccc(-c2cc3nc4ccccc4n3c(N)c2C#N)cc1	NALP3 yeast inh 68.3, SKKanGAS inh 74.1 | NALP3 yeast conf inactive | Casp1-ASC yeast inactive | NALP3 retest inactive
CC(=O)Oc1cc2c3c(c1)/C(=C1/SC(=S)NC1=O)C(=O)N3C(C)(C)C=C2C	SKKanGAS inh 82
O=C(COc1ccc(S(=O)(=O)NC2CCCCC2)cc1)NC1CC1	none
COc1cc(/C=C(/C#N)c2nc3ccccc3[nH]2)ccc1OCc1ccc(C(=O)O)o1	none
C=C1/C=C(\C)C(C)(O)CC(O)CC(=O)C(O)C(O)C(C)CC(C)OC(=O)/C(C)=C/CC/C=C/C(OC)C(O)CC(C)C1 (configuration not stated)	none (no result: SKKanGAS inh)
CC(=O)N(C)c1ccc(NC(=S)Nc2cccc3ccccc23)cc1	none
Cc1cccc(C)c1OCC(=O)NNC(=S)NC(=O)C1CC1	SKKanGAS inh 95
O=c1[nH]c(N/N=C/c2cc3c(cc2[N+](=O)[O-])OCO3)nc2ccccc12	none
O=C(Nc1cccc(-c2ccc(N3CCOCC3)nn2)c1)c1ccc(Cl)cc1	none
Nc1c2c(=O)oc(-c3ccccc3)cc2nn1-c1ccccc1	NALP3 yeast inh 50.8 | NALP3 yeast conf 68.5 | Casp1-ASC yeast 54.4 | NALP3 retest inactive
C/C(=N\NC(=S)NCCc1ccccc1)c1ccc(Cl)cc1Cl	NALP3 yeast inh 58.3, SKKanGAS inh 90.7 | NALP3 yeast conf inactive | Casp1-ASC yeast 76.8 | NALP3 retest 58.1
O=C(Nc1nccs1)c1ncc(Cl)c(Cl)c1Cl	none
O=C(Nc1ccc(-c2nc3cccnc3s2)cc1)c1ccco1	NALP3 yeast inh 51 | NALP3 yeast conf 72 | Casp1-ASC yeast inactive | NALP3 retest inactive
Cn1nc(-c2ccccc2)c(C(=O)Nc2ccc(Cl)cc2)c1Cl	NALP3 yeast inh 81.3 | NALP3 yeast conf 86.2 | Casp1-ASC yeast 54.7 | NALP3 retest inactive
CC(=O)N1CCc2cc(S(=O)(=O)N3CCc4ccccc4C3)ccc21	none
CN(C)/C=C1\N=C(c2ccc(Cl)cc2Cl)OC1=O	none
CC(C)(C)c1nc(SCC(=O)c2ccccc2)c2ccccc2n1	SKKanGAS inh 62
COc1ccc(C(=O)OCCCOC(=O)c2ccc(OC)cc2OC)c(OC)c1	none
Cc1ccc(Cc2cnc(NC(=O)C3CCCO3)s2)cc1 (configuration not stated)	none
CCc1ccc2oc(-c3ccc(OC)cc3)cc(=Nc3cccc(C(=O)O)c3)c2c1	none
CCCCSc1ccc2nc(-c3ccc(C#N)cc3)cn2c1	SKKanGAS inh 54
O=C(CSc1nnc(CNC(=O)c2ccc(F)cc2)o1)NCc1ccccc1Cl	SKKanGAS inh 51
Cn1c(=O)c(C(=O)NNC(=O)c2ccccc2F)c(O)c2ccccc21	NALP3 yeast inh 64, SKKanGAS inh 61 | NALP3 yeast conf 82 | Casp1-ASC yeast inactive | NALP3 retest 54
Cc1ccc(Nc2nc(N)c3ccccc3n2)cc1Cl	NALP3 yeast inh 54.6 | NALP3 yeast conf 64.6 | Casp1-ASC yeast inactive | NALP3 retest inactive
CCC/C=C(\CCC)C(NS(=O)(=O)c1ccc(C(F)(F)F)cc1)c1ccccc1 (configuration not stated)	SKKanGAS inh 71 (no result: tim10-1 inh, NALP3 yeast inh, tim23-1 inh, TIM10 inh)
COC(=O)c1sc2nc3c(cc2c1N)CCCC3	NALP3 yeast inh 51.4 | NALP3 yeast conf 65.5 | Casp1-ASC yeast 64.1 | NALP3 retest 58.1
O=C(/C=C/c1ccccc1)c1c[nH]c2ccccc12	NALP3 yeast inh 50 | NALP3 yeast conf 63
COc1ccc(CSCCN)cc1Cl	NALP3 yeast inh 67.6 | NALP3 yeast conf 69.5 | Casp1-ASC yeast 70.6 | NALP3 retest 73.2
N#Cc1nc(COc2ccc(Br)cc2)oc1N1CCCC1	NALP3 yeast inh 53.9 | NALP3 yeast conf 61.8 | Casp1-ASC yeast 50.5 | NALP3 retest inactive
O=C(Nc1ccc(-c2nc3ccc(NC(=O)c4cccs4)cc3[nH]2)cc1)c1cccs1	none
CC(C)C1Oc2ccccc2N(CC(=O)NC2CCCCC2)C1=O (configuration not stated)	none
CCCCCc1nnc(NC(=O)OCCC)s1	NALP3 yeast inh 53.9 | NALP3 yeast conf 72.8 | Casp1-ASC yeast 56.6 | NALP3 retest inactive
CSc1cnn(Cc2ccccc2)c(=O)c1SCc1ccccc1	SKKanGAS inh 68 (no result: tim10-1 inh, NALP3 yeast inh, tim23-1 inh, TIM10 inh)
CC(C)(C)OC(=O)NCCCC[C@H](NC(=O)c1[nH]cnc1C(=O)Nc1ccc(Cl)cc1)C(=O)OC(C)(C)C	SKKanGAS inh 57
Cc1nc2sc(-c3ccccc3)cc2c(=O)n1-n1cccc1	NALP3 yeast inh 51.9 | NALP3 yeast conf 70.8 | Casp1-ASC yeast 57.5 | NALP3 retest inactive
COc1ccc([N+](=O)[O-])cc1NC(=O)C(C)OC(=O)C1CCC1 (configuration not stated)	none
CCCCCCCCNc1ncnc2ccccc12	NALP3 yeast inh 81.6 | NALP3 yeast conf 76.3 | Casp1-ASC yeast 79.8 | NALP3 retest 78.8
Cc1nc(N2CCN(C)CC2)c2c(C)c(C(=O)Nc3ccc(C)c(F)c3)sc2n1	none
C[C@H](CO)N1C[C@H](C)[C@@H](CN(C)C(=O)Nc2ccc(C(F)(F)F)cc2)Oc2c(NC(=O)Cc3ccccc3)cccc2C1=O	none (no result: SKKanGAS inh)
Cc1ccc(C(=O)N(C)Cc2nc3ccccc3c(=O)[nH]2)cc1NC(=O)c1ccco1	none (no result: SKKanGAS inh)
N#CCCN(C(=S)NC(=O)C1CCCCC1)c1ccccc1F	none (no result: SKKanGAS inh)
